Common to all, as to conditions: mRNA level, 48 h; actives raise or lower the signal
Read-out in one assay: Caspase-3 (Homo sapiens) (UniProt P42574)
Nature of the assay: LTEA_HepaRG_CASP3: Life Technologies and Expression Analysis (LTEA) Assay for cysteine-aspartic acid protease (CASP3) using HepaRG (AID 2283477). The essentials:
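Transcript-level assay: CASP3 mRNA in human HepaRG after 48 h treatment, eight half-log concentrations from 100 uM in 0.5% DMSO, quantified by qRT-PCR.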

Read-out in assay [1]: Cytochrome P450 (CYP24A1), CYP24A1 (gene 1591)
Nature of the assay: LTEA_HepaRG_CYP24A1: Life Technologies and Expression Analysis (LTEA) Assay for Cytochrome P450 (CYP24A1) using HepaRG (AID 2283478). Put shortly: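 Gene expression of CYP24A1 by TaqMan qRT-PCR in HepaRG after 48 h treatment, highest concentration 100 uM; activity fitted in both directions relative to DMSO vehicle.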

Read-out in assay [2]: Cytochrome P450 (CYP1A2), CYP1A2 (gene 1544)
Nature of the assay: LTEA_HepaRG_CYP1A2: Life Technologies and Expression Analysis (LTEA) Assay for Cytochrome P450 (CYP1A2) using HepaRG (AID 2283479). Put shortly: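 In duplicate wells, HepaRG cultures maintained in 0.5% DMSO were treated 48 h across an 8-point, half-log series topping at 100 uM; phenobarbital (1 mM) served as induction control. Expression was read by qRT-PCR.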

Read-out in assay [3]: cysteine-aspartic acid protease (CASP8), CASP8 (gene 841)
Nature of the assay: LTEA_HepaRG_CASP8: Life Technologies and Expression Analysis (LTEA) Assay for cysteine-aspartic acid protease (CASP8) using HepaRG (AID 2283480). Put shortly: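 Differentiated HepaRG cells in serum-free induction medium, 48 h exposure, eight-point half-log series from 100 uM in 0.5% DMSO, duplicates. CASP8 mRNA by qRT-PCR, normalized to ACTB, GAPDH, POLR2A; bidirectional fit versus DMSO.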

Read-out in assay [4]: Cytochrome P450 (CYP2B6), CYP2B6 (gene 1555)
Nature of the assay: LTEA_HepaRG_CYP2B6: Life Technologies and Expression Analysis (LTEA) Assay for Cytochrome P450 (CYP2B6) using HepaRG (AID 2283481). Put shortly: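 Human HepaRG, 48 h dosing, 0.5% DMSO vehicle, top dose 100 uM. CYP2B6 transcript by qRT-PCR, housekeeping-normalized, bidirectional curve fit.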

Read-out in assay [5]: Cytochrome P450 2C19 (Homo sapiens) (UniProt P33261)
Nature of the assay: LTEA_HepaRG_CYP2C19: Life Technologies and Expression Analysis (LTEA) Assay for CYP2C19 using HepaRG (AID 2283482). Put shortly: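 Endpoint: CYP2C19 mRNA change, bidirectional fit vs 0.5% DMSO. Cells: HepaRG, 48 h exposure, eight-point series topping at 100 uM. Quantitation: qRT-PCR normalized to ACTB, GAPDH, POLR2A.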

Read-out in the next assay: CYP2C8 (gene 1558)
Nature of the assay: LTEA_HepaRG_CYP2C8: Life Technologies and Expression Analysis (LTEA) Assay for CYP2C8 using HepaRG (AID 2283483). The essentials:
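Differentiated HepaRG cells in serum-free induction medium exposed 48 h in duplicate to 8 half-log concentrations from 100 uM in 0.5% DMSO. CYP2C8 mRNA by qRT-PCR normalized to ACTB, GAPDH, POLR2A; bidirectional fit versus DMSO.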

Read-out in another assay: CYP2C9 (gene 1559)
Nature of the assay: LTEA_HepaRG_CYP2C9: Life Technologies and Expression Analysis (LTEA) Assay for CYP2C9 using HepaRG (AID 2283484). The essentials:
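Differentiated human HepaRG cells in serum-free induction medium were exposed 48 h to chemicals in 8-point half-log series from 100 uM (0.5% DMSO), in duplicate. CYP2C9 mRNA was measured by qRT-PCR, normalized to ACTB/GAPDH/POLR2A, with bidirectional fitting versus DMSO.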

Read-out in another assay: CYP2E1 (gene 1571)
Nature of the assay: LTEA_HepaRG_CYP2E1: Life Technologies and Expression Analysis (LTEA) Assay for CYP2E1 using HepaRG (AID 2283485). The essentials: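 Differentiated HepaRG cells were treated in duplicate for 48 h with chemicals in 0.5% DMSO, from 100 uM downward in half-log dilutions. RNA was then analysed by qRT-PCR for CYP2E1 induction or loss.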

Read-out in the next assay: CYP4A11 (gene 1579)
Nature of the assay: LTEA_HepaRG_CYP4A11: Life Technologies and Expression Analysis (LTEA) Assay for CYP4A11 using HepaRG (AID 2283486). Put shortly:
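Human hepatic HepaRG cultures receive duplicate 48 h exposures across a concentration-response series topping at 100 uM. Expression changes in CYP4A11 are measured by qRT-PCR relative to DMSO controls.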

Read-out in assay [6]: Cytochrome P450 3A4 (Homo sapiens) (UniProt P08684)
Nature of the assay: LTEA_HepaRG_CYP3A4: Life Technologies and Expression Analysis (LTEA) Assay for CYP3A4 using HepaRG (AID 2283487). Put shortly:
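HepaRG, 48 h exposure, 8-pt CRC from 100 uM (half-log), 0.5% DMSO, duplicates; serum-free induction medium. Readout: CYP3A4 mRNA, qRT-PCR, ACTB/GAPDH/POLR2A normalization. Bidirectional fit vs DMSO.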

Read-out in assay [7]: DNA damage-inducible transcript 3 (DDIT3), DDIT3 (gene 1649)
Nature of the assay: LTEA_HepaRG_DDIT3: Life Technologies and Expression Analysis (LTEA) Assay for DNA damage-inducible transcript 3 (DDIT3) using HepaRG (AID 2283488). The essentials:
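Changes in DDIT3 transcript, in either direction relative to 0.5% DMSO vehicle, were quantified by TaqMan qRT-PCR after 48 h chemical exposure of HepaRG cells at 8 concentrations, maximum 100 uM.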

Read-out in assay [8]: Pro-epidermal growth factor (Homo sapiens) (UniProt P01133)
Nature of the assay: LTEA_HepaRG_EGF: Life Technologies and Expression Analysis (LTEA) Assay for Epidermal growth factor (EGF) using HepaRG (AID 2283489). Put shortly:
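Concentration-response mRNA assay: HepaRG cells dosed 48 h (max 100 uM, 0.5% DMSO), EGF measured by qRT-PCR and normalized to ACTB/GAPDH/POLR2A.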

Read-out in assay [9]: Early growth response protein 1 (EGR1) transcription factor, EGR1 (gene 1958)
Nature of the assay: LTEA_HepaRG_EGR1: Life Technologies and Expression Analysis (LTEA) Assay for Early growth response protein 1 (EGR1) transcription factor using HepaRG (AID 2283490). The essentials:
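Differentiated HepaRG cells in serum-free induction medium exposed 48 hours, duplicate, to 8 half-log concentrations up to 100 uM in 0.5% DMSO. EGR1 mRNA measured by TaqMan qRT-PCR, normalized to ACTB, GAPDH, POLR2A; bidirectional fit versus DMSO.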

Read-out in assay [10]: Ezrin (EZR), EZR (gene 7430)
Nature of the assay: LTEA_HepaRG_EZR: Life Technologies and Expression Analysis (LTEA) Assay for Ezrin (EZR) using HepaRG (AID 2283491). Put shortly:
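Read-out is EZR transcript level by qRT-PCR, normalized to three housekeeping genes and fitted bidirectionally against the DMSO control. Human HepaRG cells received test chemicals for 48 h at eight half-log concentrations up to 100 uM in 0.5% DMSO.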

Read-out in assay [11]: Cytochrome P450 3A7 (Homo sapiens) (UniProt P24462)
Nature of the assay: LTEA_HepaRG_CYP3A7: Life Technologies and Expression Analysis (LTEA) Assay for CYP3A7 using HepaRG (AID 2283492). Put shortly:
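qRT-PCR of CYP3A7 in HepaRG lysates after 48 h treatment; concentration-response (8 points, max 100 uM) analysed bidirectionally relative to 0.5% DMSO controls.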

Read-out in the next assay: CYP3A5 (gene 1577)
Nature of the assay: LTEA_HepaRG_CYP3A5: Life Technologies and Expression Analysis (LTEA) Assay for CYP3A5 using HepaRG (AID 2283493). Put shortly:
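mRNA induction or loss of CYP3A5 assessed in HepaRG after 48 h dosing, 100 uM top concentration, duplicate wells; TaqMan qRT-PCR with ACTB, GAPDH, POLR2A normalization; 0.5% DMSO as negative control.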

Read-out in assay [12]: Fatty Acid-Binding Protein 1 (FABP1), FABP1 (gene 2168)
Nature of the assay: LTEA_HepaRG_FABP1: Life Technologies and Expression Analysis (LTEA) Assay for Fatty Acid-Binding Protein 1 (FABP1) using HepaRG (AID 2283494). Put shortly: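 Differentiated human HepaRG cells exposed 48 h in serum-free induction medium to eight half-log concentrations up to 100 uM (0.5% DMSO), duplicate. FABP1 mRNA by qRT-PCR, normalised to ACTB, GAPDH, POLR2A; bidirectional fitting against DMSO.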

Read-out in assay [13]: Cytochrome P450 4A22 (Homo sapiens) (UniProt Q5TCH4)
Nature of the assay: LTEA_HepaRG_CYP4A22: Life Technologies and Expression Analysis (LTEA) Assay for Cytochrome P450 4A22 (CYP4A22) using HepaRG (AID 2283495). The essentials:
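Concentration-response (8 points, max 100 uM, 0.5% DMSO) in human HepaRG liver cells after 48 h exposure. CYP4A22 mRNA by TaqMan qRT-PCR with housekeeping-gene normalization.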

Read-out in assay [14]: Cytochrome P450 7A1 (Homo sapiens) (UniProt P22680)
Nature of the assay: LTEA_HepaRG_CYP7A1: Life Technologies and Expression Analysis (LTEA) Assay for Cytochrome P450 7A1 (CYP7A1) using HepaRG (AID 2283496). The essentials:
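Gene expression endpoint in human HepaRG liver cells treated for 48 h with test chemicals (up to 100 uM, 0.5% DMSO). Values come from bidirectional concentration-response fitting versus DMSO.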

Molecules are shown by their SMILES. The source made the active and inactive calls. The calls were made as follows: active = hit-call score of the fitted dose curve at least 0.9, where 1 is the maximum; inactive = score below 0.9.

Cytochrome P450 2C19 (Homo sapiens), sequence (P33261 whole entry, looked up): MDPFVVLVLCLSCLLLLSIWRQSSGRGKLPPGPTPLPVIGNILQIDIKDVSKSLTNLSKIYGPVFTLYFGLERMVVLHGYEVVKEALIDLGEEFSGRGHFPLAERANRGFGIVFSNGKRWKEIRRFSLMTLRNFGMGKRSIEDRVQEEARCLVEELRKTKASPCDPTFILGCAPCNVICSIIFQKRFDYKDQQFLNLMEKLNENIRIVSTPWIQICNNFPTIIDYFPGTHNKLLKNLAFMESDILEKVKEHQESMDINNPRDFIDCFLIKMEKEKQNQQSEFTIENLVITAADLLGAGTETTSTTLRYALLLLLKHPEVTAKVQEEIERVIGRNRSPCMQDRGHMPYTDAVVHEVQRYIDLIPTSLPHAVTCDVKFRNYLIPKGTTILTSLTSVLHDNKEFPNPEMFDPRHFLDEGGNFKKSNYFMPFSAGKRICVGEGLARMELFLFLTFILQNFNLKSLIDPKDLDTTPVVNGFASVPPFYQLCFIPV
Cytochrome P450 3A4 (Homo sapiens), sequence (P08684 whole entry, looked up): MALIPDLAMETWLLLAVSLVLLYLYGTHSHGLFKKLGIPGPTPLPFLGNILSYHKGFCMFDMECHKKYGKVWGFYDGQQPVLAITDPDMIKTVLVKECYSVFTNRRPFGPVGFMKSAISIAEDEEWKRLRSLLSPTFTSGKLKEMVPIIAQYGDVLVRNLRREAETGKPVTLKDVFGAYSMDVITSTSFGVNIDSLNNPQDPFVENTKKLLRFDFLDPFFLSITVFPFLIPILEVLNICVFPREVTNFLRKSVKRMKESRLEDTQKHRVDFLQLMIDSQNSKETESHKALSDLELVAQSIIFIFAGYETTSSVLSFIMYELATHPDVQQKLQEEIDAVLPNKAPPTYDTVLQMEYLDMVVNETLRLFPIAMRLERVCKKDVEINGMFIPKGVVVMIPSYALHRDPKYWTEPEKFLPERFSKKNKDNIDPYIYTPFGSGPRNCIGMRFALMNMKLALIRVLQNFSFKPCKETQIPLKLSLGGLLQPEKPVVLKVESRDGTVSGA
Cytochrome P450 3A7 (Homo sapiens), sequence (P24462 whole entry, looked up): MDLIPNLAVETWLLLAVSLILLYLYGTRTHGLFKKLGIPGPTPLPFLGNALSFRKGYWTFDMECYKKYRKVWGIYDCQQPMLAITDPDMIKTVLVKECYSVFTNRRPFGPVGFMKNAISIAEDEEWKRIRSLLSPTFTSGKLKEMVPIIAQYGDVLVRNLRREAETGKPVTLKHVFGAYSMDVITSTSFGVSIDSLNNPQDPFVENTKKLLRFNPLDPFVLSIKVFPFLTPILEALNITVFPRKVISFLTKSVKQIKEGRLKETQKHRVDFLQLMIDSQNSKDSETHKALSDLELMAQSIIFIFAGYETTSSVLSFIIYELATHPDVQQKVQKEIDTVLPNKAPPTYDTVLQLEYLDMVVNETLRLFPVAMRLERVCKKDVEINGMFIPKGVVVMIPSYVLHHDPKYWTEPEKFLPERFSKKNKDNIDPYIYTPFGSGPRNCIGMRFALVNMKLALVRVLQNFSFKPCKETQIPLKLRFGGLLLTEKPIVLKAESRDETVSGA
Caspase-3 (Homo sapiens), sequence (P42574 whole entry, looked up): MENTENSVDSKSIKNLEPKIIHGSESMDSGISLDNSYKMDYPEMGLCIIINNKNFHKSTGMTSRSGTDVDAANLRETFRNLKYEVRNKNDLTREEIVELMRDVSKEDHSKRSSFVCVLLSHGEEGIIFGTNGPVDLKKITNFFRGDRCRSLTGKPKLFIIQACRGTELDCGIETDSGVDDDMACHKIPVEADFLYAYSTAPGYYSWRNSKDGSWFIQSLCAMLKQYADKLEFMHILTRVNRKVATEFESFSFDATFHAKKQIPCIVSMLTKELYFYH

Consider `Cc1cccc(C)c1O`, for which the outcome (with Caspase-3 (Homo sapiens); in assay [1]; in assay [2]; in [3]; in [4]; in assay [5]) was inactive. Also, the compound was called inactive (with CYP2C8 (gene 1558); with CYP2C9 (gene 1559); with CYP2E1 (gene 1571); with CYP4A11 (gene 1579); in assay [6]; in assay [7]). The call (in assay [8]; in assay [9]; in assay [10]; in assay [11]; with CYP3A5 (gene 1577); in assay [12]) was inactive. Further, the compound was called inactive in assay [13] and in assay [14].
In the case of `Oc1ccc2ccccc2c1N=Nc1ccccc1`, the compound was classed as inactive (with Caspase-3 (Homo sapiens); in assay [1]; in [3]; in assay [7]; in assay [8]; in assay [10]). For the same compound, the compound was called inactive in assay [13]. The AC50 (as a rule, the concentration at which the activity in the assay is half-maximal) in [2] is 232 nM (active); in assay [4] it was 31500 nM (active); in [5], 9920 nM (active); in the assay with CYP2C8 (gene 1558) it was 9550 nM (active); with CYP2C9 (gene 1559), 9920 nM (active); with CYP2E1 (gene 1571), 21500 nM (active). For the same compound, the AC50 with CYP4A11 (gene 1579) was 27100 nM (active); in assay [6], 1810 nM (active); in assay [9], 3530 nM (active); in assay [11] it was 2190 nM (active); in the assay with CYP3A5 (gene 1577) it was 8100 nM (active); in assay [12] it was 16200 nM (active). In addition, the AC50 in assay [14] was 16300 nM (active).
For the compound `CC(C)c1ccc(C(=O)N=C(N)N)cc1S(C)(=O)=O`, the AC50 is 383 nM (active) with Caspase-3 (Homo sapiens); 452 nM (active) in assay [2]; 409 nM (active) in assay [3]; 464 nM (active) in assay [4]; 13100 nM (active) in assay [5]; 578 nM (active) with CYP2C8 (gene 1558). The AC50 with CYP4A11 (gene 1579) is 297 nM (active); in [6] it was 9240 nM (active); in assay [7], 545 nM (active); in [8], 690 nM (active); in [9], 337 nM (active); in assay [11] it was 740 nM (active). In addition, the AC50 in assay [13] is 8370 nM (active). Besides, the result (in [1]; with CYP2C9 (gene 1559); in the assay with CYP2E1 (gene 1571); in assay [10]; in the assay with CYP3A5 (gene 1577); in assay [12]) was inactive. In addition, the outcome in assay [14] was inactive.

The values above are taken from PubChem BioAssay (EPA / NIEHS).
